High-throughput results (PubChem BioAssay)
C diff growth – inhibitors of Clostridium difficile growth. Clostridium difficile clinical isolate growth, OD600, 24 h; stronger effect = lower value. growth activity, negative = inhibition, % at 16 µg/mL (by protocol). 86,000 compounds, 0.25% hits;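 active means mean growth activity at or below -80% and every replicate also at or below -80%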
Pf Dd2 inh – blocks growth of Plasmodium falciparum Dd2 parasites. activity change, % at 10 µM. 94,000 compounds, 2.3% hits. P. falciparum Dd2 growth, SYBR Green, 72 h; stronger effect = lower value; in the data active means activity change below about -80%
Each line names hits and unclear results; the compound was inactive in the other large screens. A selection: hits, their analogues and other compounds. The true share with any hit is near 2.4%.

C[C@@H]1CN([C@@H](C)CO)C(=O)c2cc(NC(=O)Nc3cccc4ccccc34)ccc2O[C@@H](C)CCCCO[C@@H]1CN(C)Cc1ccc(C(F)(F)F)cc1	Pf Dd2 inh -88
COc1ccc(S(=O)(=O)N(C)C[C@H]2OCCCC[C@@H](C)Oc3ccc(NC(=O)Nc4cccc5ccccc45)cc3C(=O)N([C@@H](C)CO)C[C@@H]2C)cc1	none
CO[C@H]1CN(C)C(=O)c2ccc(NC(=O)NC(C)C)cc2OC[C@@H](C)N(S(C)(=O)=O)C[C@@H]1C	none
Cc1noc(C)c1S(=O)(=O)Nc1ccc2c(c1)C(=O)N([C@@H](C)CO)C[C@H](C)[C@@H](CN(C)S(=O)(=O)c1ccccc1)OCCCC[C@H](C)O2	none
C[C@@H]1CN([C@@H](C)CO)C(=O)c2cc(NC(=O)Nc3cccc4ccccc34)ccc2O[C@@H]1CN(C)C(=O)Nc1ccc(C(F)(F)F)cc1	none
COc1ccc2c3c([nH]c2c1)[C@H](CO)N(Cc1ccccc1)CC31CN(C(=O)c2cccnc2)C1	none
COc1ccc(S(=O)(=O)Nc2ccc3c(c2)C(=O)N([C@@H](C)CO)C[C@H](C)[C@@H](CN(C)C(=O)NC2CCCCC2)OCCCC[C@@H](C)O3)cc1	Pf Dd2 inh -87
C[C@H](CO)N1C[C@H](C)[C@@H](CN(C)Cc2ccc(Oc3ccccc3)cc2)Oc2ccc(NC(=O)Nc3ccc(C(F)(F)F)cc3)cc2C1=O	none (no result: C diff growth)
COc1ccc(S(=O)(=O)N(C)C[C@@H]2Oc3ccc(NC(=O)CCCCCC(=O)Nc4ccccc4N)cc3CC(=O)N([C@@H](C)CO)C[C@@H]2C)cc1	Pf Dd2 inh -92.3
Cc1ccc(S(=O)(=O)Nc2ccc3c(c2)C(=O)N([C@@H](C)CO)C[C@H](C)[C@H](CN(C)Cc2ccc(C(F)(F)F)cc2)OCCCC[C@H](C)O3)cc1	none
CCC(=O)N1CC(=O)N2[C@H](CO)[C@H](c3ccc(-c4ccncc4)cc3)[C@@H]2C1	none
CCCC(=O)Nc1ccc2c(c1)OC[C@H](C)N(C(=O)c1ccncc1)C[C@@H](C)[C@@H](OC)CN(C)C2=O	none (no result: C diff growth)
CS(=O)(=O)N1[C@H](C#N)[C@H](c2ccccc2-c2ccccc2)[C@H]1CO	Pf Dd2 inh -94
CO[C@@H]1CN(C)C(=O)c2cc(NS(C)(=O)=O)ccc2OC[C@H](C)N(C)C[C@@H]1C	none (no result: C diff growth)
Cc1ccccc1-c1ccccc1[C@@H]1[C@@H](C#N)N(C(=O)c2ccccc2)[C@H]1CO	none
C[C@@H]1CCCCO[C@@H](CN(C)Cc2ccc(C(F)(F)F)cc2)[C@@H](C)CN([C@@H](C)CO)C(=O)c2cc(NC(=O)CCCN(C)C)ccc2O1	Pf Dd2 inh -85.0
COc1ccc(S(=O)(=O)N(C)C[C@H]2OCCCC[C@H](C)Oc3ccc(NC(=O)Nc4ccc(C(F)(F)F)cc4)cc3C(=O)N([C@H](C)CO)C[C@@H]2C)cc1	none
CC(=O)N(C)C[C@@H]1Oc2cc(-c3ccc(C)cc3)ccc2S(=O)(=O)N([C@H](C)CO)C[C@@H]1C	none
CCNC(=O)C[C@H]1CC[C@@H]2[C@H](COc3ccc(NC(=O)Cc4ccccc4)cc3C(=O)N2C)O1	none
OC[C@@H]1[C@H](c2ccc(-c3ccncc3)cc2)[C@@H]2CN(Cc3ccccn3)CCCCN12	none
O=C(Nc1ccc(F)cc1)N1C[C@@H]2N[C@H](C1)C2c1ccc(/C=C/c2ccccc2)cc1 (some centres not stated)	C diff growth -100
Cc1noc(C)c1NC(=O)N(C)C[C@@H]1Oc2ccc(N(C)C)cc2CC(=O)N([C@@H](C)CO)C[C@@H]1C	none
CCCN(C)C[C@H]1OCCCC[C@H](C)Oc2ccc(NS(=O)(=O)c3ccc(OC)cc3)cc2C(=O)N([C@H](C)CO)C[C@H]1C	Pf Dd2 inh -86.3
COc1ccc(S(=O)(=O)Nc2ccc3c(c2)C(=O)N([C@H](C)CO)C[C@H](C)[C@@H](CN(C)C(=O)Nc2cccc4ccccc24)OCCCC[C@@H](C)O3)cc1	none (no result: C diff growth)
COc1ccc(S(=O)(=O)Nc2ccc3c(c2)C(=O)N([C@H](C)CO)C[C@@H](C)[C@H](CN(C)C(=O)Nc2ccc(C(F)(F)F)cc2)OCCCC[C@H](C)O3)cc1	none
Cc1ccccc1-c1ccccc1[C@H]1[C@@H](C#N)N(C(=O)c2ccccc2)[C@@H]1CO	Pf Dd2 inh -93
C[C@H](CO)N1C[C@H](C)[C@@H](CN(C)S(=O)(=O)c2cn(C)cn2)Oc2c(NS(=O)(=O)c3ccc(Cl)cc3)cccc2C1=O	none
COc1ccc(S(=O)(=O)Nc2ccc3c(c2)C(=O)N([C@@H](C)CO)C[C@H](C)[C@@H](CN(C)C(=O)C2CCCCC2)OCCCC[C@@H](C)O3)cc1	Pf Dd2 inh -92
CCCC#Cc1ccc([C@@H]2[C@@H](CO)N3CCCCN(Cc4cccnc4)C[C@@H]23)cc1	none
Cc1ccc(S(=O)(=O)Nc2ccc3c(c2)CC(=O)N([C@@H](C)CO)C[C@@H](C)[C@@H](CN(C)CC2CCCCC2)O3)cc1	none
C[C@H](CO)N1C[C@H](C)[C@H](CN(C)Cc2ccc(-c3ccccc3)cc2)Oc2ccc(NC(=O)CCCCCC(=O)Nc3ccccc3N)cc2CC1=O	Pf Dd2 inh -83.3
COc1ccc2c3c([nH]c2c1)[C@@H](CO)N(S(C)(=O)=O)CC31CCN(C(=O)c2cccnc2)CC1	none
C[C@H]1CN([C@@H](C)CO)C(=O)Cc2cc(NC(=O)Nc3ccccc3)ccc2O[C@H]1CN(C)CC1CC1	none
O=C(NC1CCCC1)[C@H]1[C@H](CO)[C@H]2Cn3c(ccc(C4=CCCCC4)c3=O)[C@@H]1N2CC1CC1	none
O=C(N[C@H]1CC[C@@H](CC(=O)N2CCN(c3ccccc3)CC2)O[C@@H]1CO)c1ccccc1	none (no result: C diff growth)
C[C@@H]1CN([C@H](C)CO)C(=O)c2cccc(NC(=O)NC3CCCCC3)c2O[C@@H]1CN(C)Cc1ccc(C(=O)Nc2ccccc2N)cc1	Pf Dd2 inh -84 (no result: C diff growth)
COc1ccc2c3c([nH]c2c1)[C@@H](CO)N(Cc1ccccc1F)CC31CCN(C)CC1	none
COc1ccc(CN(C)C[C@H]2Oc3ccc(NC(=O)CCCCCC(=O)Nc4ccccc4N)cc3CC(=O)N([C@H](C)CO)C[C@H]2C)cc1	none
C[C@H]1CN([C@@H](C)CO)C(=O)c2cccc(NC(=O)c3cnccn3)c2O[C@@H]1CN(C)Cc1ccc(C(=O)Nc2ccccc2N)cc1	Pf Dd2 inh -94
COc1ccc2c3c(n(C)c2c1)[C@H](CO)NCC31CCN(S(=O)(=O)c2ccc(C)cc2)CC1	none
COc1ccc(S(=O)(=O)N(C)C[C@@H]2OCCCC[C@H](C)Oc3ccc(NC(=O)Nc4cccc5ccccc45)cc3C(=O)N([C@H](C)CO)C[C@@H]2C)cc1	none
Cc1cccc(S(=O)(=O)N2C[C@@H](O)COC[C@H]3O[C@@H](CC(=O)N4CCN(C)CC4)CC[C@@H]32)c1	none
C[C@H](CO)N1C[C@H](C)[C@@H](CN(C)C(=O)Nc2ccc(C(F)(F)F)cc2)OCCCC[C@H](C)Oc2ccc(NS(=O)(=O)c3ccccc3)cc2C1=O	none
C[C@@H]1CN([C@H](C)CO)C(=O)c2cc(-c3ccc(C#N)cc3)cnc2O[C@H]1CN(C)C(=O)Nc1ccc(C(F)(F)F)cc1	Pf Dd2 inh -94 (no result: C diff growth)
